# The supplement of paper PMC6555819
# Tested on: RARb homodimer (NR concentration 270 nM)
# Experiment: PBM binding z-score (relative to random genomic background probes); higher = stronger binding; sequences stand for … in GC…GCGATTGACAGCGTAGAATGAAGG
# Procedure, shortened: (§1)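 Regression normalization was applied to scanned fluorescence from custom Agilent 4×180K protein-binding microarrays. Before scanning, arrays were incubated 1 h with ligand-free nuclear receptor dimers, and binding was detected with antibodies against each partner (one per run). Binding z-scores use the random background probes as reference.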
row,Sequence,PBM binding z-score
1,CGAACGAGGGCATGTGTTGATAGCAAATGCCGAT,0.926
2,CCTCGGATGACAGAAGGTCAGAGCTGTCCGCTTT,2.83
3,GGAACGAGCGCAAGTTGATAGCAGAGTTTGATGG,-0.846
4,TTACCAAGTTGAGCTGAGGTCGTTGATCCAACTC,0.944
5,GCGACTGGGGCATCAGCAGGTTACCATGACTTAA,0.92
6,CCTAGTTGGTCAAGTTCACACACGCTATAGGTAC,3.1
7,ATCGAAAGGTCGACGAGGCGAGTATACACCGTTT,2.61
8,TAACCAAGGTGAGCTGAGGTCGTTGATCCAACTC,1.63
9,CTACCAAGGAGAACAAGGTCGTTGATTACTATTC,1.14
10,CCGACTCGGGCAGAAAGGTTACCATACCATCCGG,1.59
11,CCTACTGGGCCAAGGGCATTGATCAGTCAAAGCA,0.581
12,CCGACTGGGGCACAGGTTACCATACTCAGTACGA,1.07
13,ACTAGCAGGCCAAGTTTGGGTCACGCAAACAAAG,2.72
14,CGAACTAGGTCAGTACAGGACAGTGAAGGATGAT,2.51
15,CCTCGGAGGACAGCAGGTCAGAGCTGTCCGCTTT,2.25
16,ATCTCTAGGTAAGACTCAGTACAGTGAAGAACGC,0.3
17,CCGACTGAGGCATAAGGTTACCATAAGCCAGCCC,1.13

# Tested on: RARg:RXRa (NR concentration 270 nM, RXRa partner concentration 90 nM)
# Experiment: as above
# Procedure, shortened: as §1
row,Sequence,PBM binding z-score
1,GCTCGGAGGACAAGGTCAGAGGTTTGTCCGTAGA,3.12
2,GGAACGAGGGCATTCAAGTTGATAGCATGGCGAT,1.04
3,CGTTACGGGTCACGAGGTTATAGCACGACGAGCG,6.32
4,AGTCAAAGTTCACTAGGTACCGTAAGATTCAGCT,4.92
5,GGAACGAGGGCAATCGAGTTGATAGCATGGCGAT,1.14
6,GGAGCGAGGGCATTCGAGTTGATAGCATGGCGAT,0.849
7,CTCGAAAGGACGTGCTCAGGTGAGTATACCAAAC,0.291
8,TCTCGGAGCACACGAAAGGTCAGAGCTCGACATC,3.96
9,TTACCAAGGTGAGCTGATGTCGTTGATCCAACTC,0.225
10,TTTAGTTGGTCACGGAGGTCACACACGACGGGTA,5.05
11,TCTAATTGGTCACGGAGGTCACACACGACGGGTA,5.01
12,TCGAGTAGGTTAGGGACATTCAGAATGGCGTCGA,0.15
13,TCTAGTTGGTCACAGGTCACACACTCGAAATGCG,3.75
14,TCTATTAGTTGATTAGGTCAACCGAAACAGCGGA,2.8
15,CGAACTAGGTCATCCAGGACAGTGGATACATTGA,4.08
16,TCGAGTAGGTTAAGGGCATTCAGAATGGCGTCGA,1.08
17,CGTCCAAGGTCAGAAAGGTCAGTGAATGCCGAGT,6.18
18,AGAATGAGGTTATTAAGATCAGGAAATTGCGGTC,1.3
19,CAAACTAGGTCATTGACAGGACAGTGAATAGTAA,4.74
20,TCTGCTCGGTCAACGATGGTCAGCTAATCTGCTA,1.41

row,Sequence,PBM binding z-score
1,CCGACTGGTGCAAGGTTACCATAACGCACAGCCA,0.462
2,GCTGCTAGGTCAACTGATGGTCAGCTTAAGCTCG,5.24
3,CGAACGAGGGCATGTGTTGATAGCAAATGCCGAT,1.08
4,CCTCGGATGACAGAAGGTCAGAGCTGTCCGCTTT,2.49
5,GGAACGAGCGCAAGTTGATAGCAGAGTTTGATGG,-0.499
6,TTACCAAGTTGAGCTGAGGTCGTTGATCCAACTC,0.311
7,GCGACTGGGGCATCAGCAGGTTACCATGACTTAA,0.761
8,CCTAGTTGGTCAAGTTCACACACGCTATAGGTAC,2.45
9,ATCGAAAGGTCGACGAGGCGAGTATACACCGTTT,4.06
10,TAACCAAGGTGAGCTGAGGTCGTTGATCCAACTC,1.33
11,CTACCAAGGAGAACAAGGTCGTTGATTACTATTC,0.413
12,CCGACTCGGGCAGAAAGGTTACCATACCATCCGG,1.41
13,CCTACTGGGCCAAGGGCATTGATCAGTCAAAGCA,0.0127
14,CCGACTGGGGCACAGGTTACCATACTCAGTACGA,1.02
15,ACTAGCAGGCCAAGTTTGGGTCACGCAAACAAAG,3.25
16,CGAACTAGGTCAGTACAGGACAGTGAAGGATGAT,2.64
17,CCTCGGAGGACAGCAGGTCAGAGCTGTCCGCTTT,2.17
18,ATCTCTAGGTAAGACTCAGTACAGTGAAGAACGC,0.259
19,CCGACTGAGGCATAAGGTTACCATAAGCCAGCCC,0.506
